Experiment [1] is described as follows: anti-His antibody binders, primary screen, artefact control for SMM control protein annotation, biochemical, small-molecule microarray, 635 nm fluorescence (AID 1128).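 Further: score merges feature fluorescence with signal-to-noise for each printed compound spot.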 Conditions: anti-His Alexa647 antibody binding, higher = more signal.
The subject of experiment [2] is Human papillomavirus type 1a E7 protein (residues 1-88). In words: HPV1a E7 small-molecule binders, primary screen, biochemical, small-molecule microarray, residues 1-88, 635 nm (AID 1129). The note with it: small-molecule microarray binding, fluorescence 635 nm; higher = more signal.
Experiment [3] addresses Focal adhesion kinase 1 (Homo sapiens) (UniProt Q05397). In words: small-molecule microarray binders of FAK, primary screen, biochemical, 635/667 nm fluorescence, BSA, DTT (AID 1130).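 Further: composite of spot emission at 667 nm and signal to noise over triplicate slides.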 Conditions: PTK2 binding, 635 nm fluorescence, higher = more signal.
Experiment [4] concerns Fibrinogen (Alexa647-labelled). Description: fibrinogen binders on compound microarrays, profiling panel, artefact control for SMM control-protein annotation, biochemical, small-molecule microarray, 635/667 nm fluorescence (AID 1131).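 Further: z-score merges 667 nm fluorescence with per-spot signal-to-noise over triplicate slides.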 The note with it: fibrinogen-A647 binding fluorescence, higher = more signal.
In experiment [5] the target is Follistatin (Homo sapiens) (UniProt P19883). Description: follistatin binders on small-molecule microarrays, primary screen, biochemical, small-molecule microarray, 635/667 nm fluorescence (AID 1132). Conditions: FST binding, 635 nm fluorescence, higher = more signal.
Experiment [6] concerns the target Fibroblast growth factor 2 (Homo sapiens) (UniProt P09038). Description: FGF2 binders on small-molecule microarrays, primary screen, biochemical, small-molecule microarray, 635/667 nm fluorescence (AID 1133). The note with it: small-molecule microarray binding, FGF2, fluorescence 635/667; higher = more signal.
The nature of experiment [7]: mitochondrial membrane potential change in A549 cells, profiling panel, cell-based, JC-1 fluorescence, basal, 24 h, 100 nL (AID 1138).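 Further: A549 lung adenocarcinoma cells under basal conditions with no added stimulus; test concentration not given here.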 Conditions: higher = more signal.
In experiment [8] the test system is Lefty1. Description: Lefty1 binders on small-molecule microarrays, primary screen, biochemical, small-molecule microarray, 635/667 nm fluorescence (AID 1139). Conditions: small-molecule microarray binding, fluorescence 635/667; higher = more signal.
Experiment [9] deals with wheat germ agglutinin (Triticum aestivum), Alexa647-labelled. Description: wheat germ agglutinin binders on compound microarrays, profiling panel, artefact control for SMM control-protein annotation, biochemical, small-molecule microarray, 635/667 nm fluorescence (AID 1140).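 Further: score merges 667 nm feature emission with signal to noise over triplicate slides.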 The note with it: WGA-A647 binding, 635 nm fluorescence, higher = more signal.
Experiment [10] concerns the target Luciferin 4-monooxygenase (Photinus pyralis) (UniProt P08659). In words: firefly luciferase enzyme inhibitors, primary screen, biochemical, luminescence, purified enzyme, 2006 set (AID 1141).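 Further: cell-free assay with purified firefly luciferase at 100 ng per well in PBS; test concentration not given here.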 Conditions: SteadyGlo luminescence, 30 min, higher = more signal, called active from +8 up or from −8 down.
Experiment [11] concerns Wnt5a (protein binding on small-molecule microarray). In words: Wnt5a binders on small-molecule microarray, primary screen, biophysical, 635/667 nm fluorescence (AID 1142).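 Further: fluorescence read at 667 nm with signal to noise per printed feature.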 Conditions: 635 nm fluorescence, higher = more signal.
Experiment [12] can be described thus: cell viability in Huh7 cells, primary screen, cytotoxicity control for HCV replication inhibitor project, CellTiter-Glo luminescence, basal, 48 h (AID 1143).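 Further: Huh7 hepatoma cells carrying a hepatitis C replication reporter with no stimulus; test concentration not given here.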 Conditions: Huh7 HCV replicon, higher = more signal, called active from +8 up or from −8 down.
A short description of experiment [13]: P. aeruginosa biofilm formation inhibitors, primary screen, PAO1 strain, BacTiter-Glo luminescence, LB-PBS (AID 1144). The note with it: 12 h, higher = more signal.
Experiment [14] in a line: CREB reporter modulators without forskolin, primary screen, cell-based, PC12, CRE-LacZ reporter, unstimulated (AID 1145). Conditions: no forskolin, luminescence, 4.5 h, higher = more signal, called active from +8 up or from −8 down.
Experiment [15] can be described thus: CREB reporter modulators under forskolin, primary screen, cell-based, PC12, CRE-LacZ reporter, forskolin-stimulated (AID 1146).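 Further: PC12 cells with 6xCRE LacZ reporter stimulated by forskolin 10 µM; beta-galactosidase reporter signal reflecting CREB driven transcription.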 Conditions: luminescence, 4.5 h, higher = more signal, called active from +8 up or from −8 down.
Experiment [16] deals with Streptavidin (Streptomyces avidinii) (UniProt P22629). In words: streptavidin binders on small-molecule microarray, primary screen, artefact control for SMM compound annotation, biophysical, 635/667 nm fluorescence (AID 1147).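 Further: signal reflects streptavidin binding to arrayed compounds as a control protein.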 Conditions: streptavidin binding, higher = more signal.
Experiment [17] is described as follows: small-molecule binders of probe aInhba, primary screen, biochemical, small-molecule microarray, 635/667 nm fluorescence (AID 1148).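 Further: score merges 667nm spot fluorescence with signal-to-noise for antibody binding to printed compounds.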 The note with it: higher = more signal.
For experiment [18], the target named is Torsin-1A (Homo sapiens) (UniProt O14656). In words: torsin A binders from cell lysate, primary screen, small-molecule microarray, wild-type, 635/667 nm (AID 1149). The note with it: COS7 hTOR1A-WT lysate, 635 nm fluorescence, higher = more signal.
For experiment [19] the target is unchanged. In words: small-molecule binders of mutant TOR1A in lysate, primary screen, cell lysate, small-molecule microarray, COS7 lysate, 635/667 nm fluorescence (AID 1150).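 Further: score pools 667 nm emission and signal to noise measuring lysate protein binding.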 Conditions: COS7 hTOR1A mutant lysate, 635 nm fluorescence, higher = more signal.
Experiment [20] has as its system Sonic hedgehog protein (Shh). In words: small-molecule binders of Shh protein, primary screen, biochemical, small-molecule microarray, 635/667 nm fluorescence (AID 1151).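 Further: Shh protein binding to compounds spotted on small-molecule microarray slides; score combines spot fluorescence intensity with signal-to-noise across triplicate slides.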 Conditions: small-molecule microarray binding, 635 nm fluorescence; higher = more signal.

Calls of active or inactive are those of the source. Unless noted, how the calls were made is not given here.

Sequence of Follistatin (Homo sapiens) (P19883 whole entry, looked up): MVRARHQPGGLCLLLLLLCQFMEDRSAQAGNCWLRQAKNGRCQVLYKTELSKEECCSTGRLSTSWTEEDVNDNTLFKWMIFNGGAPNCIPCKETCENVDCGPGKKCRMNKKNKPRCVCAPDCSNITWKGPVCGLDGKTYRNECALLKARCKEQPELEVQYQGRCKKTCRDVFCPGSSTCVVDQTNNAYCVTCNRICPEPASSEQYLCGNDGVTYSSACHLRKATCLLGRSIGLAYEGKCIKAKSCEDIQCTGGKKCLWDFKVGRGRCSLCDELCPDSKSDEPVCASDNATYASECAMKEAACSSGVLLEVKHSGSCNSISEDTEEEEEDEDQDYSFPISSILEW
Sequence of Torsin-1A (Homo sapiens) (O14656 whole entry, looked up): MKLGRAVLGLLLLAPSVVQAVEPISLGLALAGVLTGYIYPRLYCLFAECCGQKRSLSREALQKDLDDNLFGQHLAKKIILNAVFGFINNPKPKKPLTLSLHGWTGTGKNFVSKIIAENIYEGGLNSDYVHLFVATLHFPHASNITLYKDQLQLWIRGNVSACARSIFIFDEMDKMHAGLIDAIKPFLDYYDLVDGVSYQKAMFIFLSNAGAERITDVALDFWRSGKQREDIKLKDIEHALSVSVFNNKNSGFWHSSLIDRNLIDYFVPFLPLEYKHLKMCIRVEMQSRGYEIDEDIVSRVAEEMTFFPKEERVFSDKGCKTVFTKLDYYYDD
Sequence of Fibroblast growth factor 2 (Homo sapiens) (P09038 whole entry, looked up): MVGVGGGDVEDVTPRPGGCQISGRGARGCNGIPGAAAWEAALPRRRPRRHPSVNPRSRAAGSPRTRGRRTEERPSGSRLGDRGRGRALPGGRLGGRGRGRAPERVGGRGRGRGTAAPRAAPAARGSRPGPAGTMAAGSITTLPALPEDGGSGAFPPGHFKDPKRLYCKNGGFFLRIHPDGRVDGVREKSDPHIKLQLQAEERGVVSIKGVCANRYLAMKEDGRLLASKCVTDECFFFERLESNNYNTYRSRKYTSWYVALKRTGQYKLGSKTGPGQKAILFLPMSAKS
Sequence of Focal adhesion kinase 1 (Homo sapiens) (Q05397 whole entry, looked up): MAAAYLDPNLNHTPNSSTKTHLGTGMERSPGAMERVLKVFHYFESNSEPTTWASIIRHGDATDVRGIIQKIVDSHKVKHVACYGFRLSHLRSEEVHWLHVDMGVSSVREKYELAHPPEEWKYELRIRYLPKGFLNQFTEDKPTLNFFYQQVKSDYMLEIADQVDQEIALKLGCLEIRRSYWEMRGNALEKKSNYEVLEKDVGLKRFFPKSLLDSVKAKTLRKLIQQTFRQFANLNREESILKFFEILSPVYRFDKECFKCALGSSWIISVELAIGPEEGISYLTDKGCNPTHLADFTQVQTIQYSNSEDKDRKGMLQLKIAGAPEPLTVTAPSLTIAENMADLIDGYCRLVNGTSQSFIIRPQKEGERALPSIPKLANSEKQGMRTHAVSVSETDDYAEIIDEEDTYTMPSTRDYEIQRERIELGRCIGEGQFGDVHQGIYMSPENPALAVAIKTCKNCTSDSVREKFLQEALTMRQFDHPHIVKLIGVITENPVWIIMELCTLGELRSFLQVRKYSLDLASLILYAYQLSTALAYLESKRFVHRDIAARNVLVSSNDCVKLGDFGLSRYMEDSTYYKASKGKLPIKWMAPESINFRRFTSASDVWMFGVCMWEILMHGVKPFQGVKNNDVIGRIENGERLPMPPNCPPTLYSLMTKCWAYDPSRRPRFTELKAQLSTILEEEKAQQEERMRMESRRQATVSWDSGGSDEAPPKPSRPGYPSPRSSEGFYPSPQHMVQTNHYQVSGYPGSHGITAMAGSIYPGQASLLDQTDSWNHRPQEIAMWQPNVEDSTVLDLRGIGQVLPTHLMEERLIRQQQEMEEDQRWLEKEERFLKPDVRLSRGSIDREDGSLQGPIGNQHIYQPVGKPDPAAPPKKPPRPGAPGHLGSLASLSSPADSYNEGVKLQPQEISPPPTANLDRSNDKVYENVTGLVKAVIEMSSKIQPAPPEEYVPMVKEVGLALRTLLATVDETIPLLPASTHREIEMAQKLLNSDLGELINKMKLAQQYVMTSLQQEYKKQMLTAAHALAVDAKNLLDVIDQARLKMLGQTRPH
Sequence of Streptavidin (Streptomyces avidinii) (P22629 whole entry, looked up): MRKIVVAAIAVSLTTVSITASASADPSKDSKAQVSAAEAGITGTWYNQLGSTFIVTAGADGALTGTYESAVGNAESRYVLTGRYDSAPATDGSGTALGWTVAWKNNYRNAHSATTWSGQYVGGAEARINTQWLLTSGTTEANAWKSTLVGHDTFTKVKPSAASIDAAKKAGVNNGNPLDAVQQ
Sequence of Luciferin 4-monooxygenase (Photinus pyralis) (P08659 whole entry, looked up): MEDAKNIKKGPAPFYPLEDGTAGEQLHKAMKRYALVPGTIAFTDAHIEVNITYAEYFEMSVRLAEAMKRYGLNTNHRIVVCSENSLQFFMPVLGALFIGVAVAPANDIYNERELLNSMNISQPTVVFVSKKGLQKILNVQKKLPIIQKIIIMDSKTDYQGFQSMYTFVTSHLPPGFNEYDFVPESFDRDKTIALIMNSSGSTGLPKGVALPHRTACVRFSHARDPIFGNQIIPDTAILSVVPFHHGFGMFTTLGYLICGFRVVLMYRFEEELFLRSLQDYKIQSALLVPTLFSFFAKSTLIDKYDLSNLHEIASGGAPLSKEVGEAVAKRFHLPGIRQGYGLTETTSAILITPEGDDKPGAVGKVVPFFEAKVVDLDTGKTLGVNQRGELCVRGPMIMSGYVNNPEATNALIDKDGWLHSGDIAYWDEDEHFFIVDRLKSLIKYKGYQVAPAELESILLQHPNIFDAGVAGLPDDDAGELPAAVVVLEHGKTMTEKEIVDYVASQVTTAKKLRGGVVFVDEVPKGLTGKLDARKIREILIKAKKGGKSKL

As for `CCOC(=O)C1=CC[C@@H](c2ccc(C(F)(F)F)cc2)N(S(=O)(=O)c2ccc(C)cc2)[C@H]1c1ccccc1`, the composite z-score in [1] was 2.1; in experiment [2], 1.21; in experiment [3], 0.81; in [4] it was 0.955; in [5], 0.377; in experiment [6] it was -0.149. In addition, the composite z-score in [8] is 0.0777; in experiment [9] it was 1.22; in [11], 0.328; in experiment [16], 1.5; in [17], 0.316; in experiment [18], 0.504. The figures for the composite z-score in experiment [19] and in experiment [20] were 0.658 and 0.0252, respectively. Further, the z-score in [7] was -1.9; in experiment [10], 0.849 (inactive); in experiment [12], -4.89 (inactive); in experiment [13] it was 1.43 (inactive); in experiment [14], 0.986 (inactive); in [15] it was -0.052 (inactive).

Take `O=C1C2C=CC(C(O)c3c(F)cccc3Cl)N(Nc3ccccc3F)C2C(=O)N1c1ccccc1` (stereo not given): the composite z-score in experiment [1] came to 0.236; in experiment [2], 1.23; in experiment [3], 0.631; in experiment [4] it was 0.926; in experiment [5], 1.09; in [6], 0.793. Besides, the composite z-score in experiment [8] was -0.199; in experiment [9], 0.702; in [11], 0.185; in [16], 0.396; in [17] it was 0.143; in experiment [18], 0.0354. Also, the figures for the composite z-score in experiment [19] and in experiment [20] were 0.301 and -0.356, respectively. For the same compound, the z-score in [7] was 0.353; in experiment [10], -0.059 (inactive); in [12], 1.04 (inactive); in experiment [13] it was -0.563 (inactive); in experiment [14], 0.243 (inactive); in experiment [15], -0.0389 (inactive).

As to `CC=CC(O)C1C=CC2C(=O)N(C)C(=O)C2N1N(c1ccccc1)c1ccccc1` (stereo not given), the composite z-score is 0.573 in experiment [1]; -0.226 in [2]; 0.0652 in [3]; 0.241 in experiment [4]; 0.803 in experiment [5]; -0.024 in experiment [6]. Moreover, the composite z-score in [8] was found to be 0.212; in [9], 0.318; in [11], 0.16; in [16], 0.29; in [17], 0.0536; in [18] it was 2.7. Also, the results for the composite z-score in experiment [19] and in experiment [20] were 1.3 and 0.306, respectively. Moreover, the z-score in [7] was 1.32; in [10], 1.36 (inactive); in experiment [12], 0.695 (inactive); in experiment [13], 0.305 (inactive); in [14], -0.326 (inactive); in experiment [15], 0.493 (inactive).

As for `[N-]=[N+]=NCc1ccccc1[C@@H]1OC(c2ccc(OCCCO)cc2)=N[C@]1(CCS(=O)(=O)c1ccccc1)C(=O)N1CCOCC1`, the composite z-score in experiment [1] was 3.06; in [2], 1.24; in experiment [3], 0.531; in experiment [4], 1; in [5], 1.16; in experiment [6], 0.138. In addition, the composite z-score worked out at 0.186 in experiment [8]; 1.24 in [9]; 0.477 in experiment [11]; 1.5 in experiment [16]; 0.351 in experiment [17]; 0.796 in [18]. The composite z-score in experiment [19] is 0.947; in experiment [20] it was -0.149. In addition, the z-score is -0.191 in [7]; -1.43 (inactive) in experiment [10]; -4.07 (inactive) in [12]; -0.344 (inactive) in [13]; 1.59 (inactive) in experiment [14]; -1.08 (inactive) in experiment [15].

In the case of `C=CCNC(=O)[C@H]1[C@@H]2C(=O)O[C@@H](c3ccccc3)[C@@H](c3ccccc3)N2[C@@H](c2ccc(OCCO)cc2)[C@]12C(=O)Nc1ccc(C#CCC(C(=O)OC)C(=O)OC)cc12`, the composite z-score in experiment [1] came out at 2.47; in experiment [2], 1.2; in experiment [3] it was 0.413; in experiment [4], 0.858; in experiment [5], 0.929; in experiment [6], 0.826. Also, the composite z-score in [8] was 0.385; in experiment [9], 0.887; in [11], 0.256; in [16], 1.17; in experiment [17], 0.0816; in experiment [18] it was 0.332. The composite z-score in [19] was found to be 0.862; in experiment [20], 0.984. The z-score was -0.765 in experiment [7]; -0.275 (inactive) in [10]; -1.19 (inactive) in experiment [12]; 0.626 (inactive) in experiment [13]; -0.728 (inactive) in experiment [14]; 0.323 (inactive) in experiment [15].

(Values after PubChem BioAssay.)
